High-throughput results as filed in PubChem.
SMARCA2 activ – activators of SMARCA2 function. MG213 cells, MMTV-luciferase reporter, dexamethasone, overnight. activation, % at 9.1 µM. 370,000 tested, 1% active. AID 652017; in the data active = activation above about 7.8%;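 note: 0% = vehicle wells and 100% = reference activator wells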
SKN-1 block – blocks SKN-1 activity in C. elegans; C. elegans VP596 Pgst-4::GFP/RFP ratio, acrylamide-induced, 24 h; inhibition, % at 21.8 µM; 360,000 tested, 0.49% active;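 active = interference check ratio from 0.5 to 1.5 plus GFP to RFP signal ratio inhibition reaching or exceeding a fixed threshold, cut at about 30% in these data, passing the limit was not always enough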
NadD block – inhibitors of Staphylococcus aureus NadD; purified NadD enzyme, colorimetric absorbance read-out; 360,000 tested, 0.78% active; inhibition, % at 20 µM; in the data active = inhibition above about 26%
GRIN3A LBD mod – modulates the human NR3A ligand-binding domain; NR3A LBD differential scanning fluorimetry, Tm shift; 0% = protein alone, 100% = glycine-bound protein; Tm shift relative to glycine control, % at 25 µM; 340,000 tested, 2.5% active;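 active = melting temperature shift of at least 10% of the positive control shift, at one fixed dose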
Vif inh – inhibitors of HIV Vif | 340,000 tested, 0.35% active | inhibition, % at 7.49 µM | HEK293T cells, Vif self-association by quenched fluorescence, imaging, 24 h | AID 602346; in the data active = inhibition above about 50%, passing the limit was not always enough; inconclusive = no clear call, values can overlap the other calls; inactive = below about 31%
esBAF inh – inhibitors of esBAF chromatin remodeling in mouse ES cells; Bmi1-luciferase knock-in reporter, 24 h; 100% = twice the neutral-well signal; reporter increase, % at 12.5 µM; 350,000 tested, 2% active; AID 602393; in the data active = activation above about 40%; inconclusive = no clear call, values can overlap the other calls;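 note: 0% = median of the plate's neutral control wells and 100% = double that signal; a rise in the Bmi1 reporter signal indicates esBAF inhibition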
SMARCA2 act conf – confirmation of SMARCA2 (BRM) function activators; MG213 cells, MMTV-luciferase with dexamethasone, luminescence, overnight; MG213 cells expressing E1A, Rb sequestered; DMSO wells 0%, reference activator 100%; AID 652260; shares compounds with SMARCA2 activ; 3,500 tested, 30% active; activation, % at 9.1 µM;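 active = activation above its plate's cutoff, the mean activation of tested wells plus 3 SD, cut at about 7.9% in these data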
VP16 Luc act – counter-screen for SMARCA2 activators: GAL4-VP16 luciferase reporter activation | shares compounds with SMARCA2 activ | activation, % at 9.1 µM | HEK293 GAL4-VP16 pG5luc reporter, luciferase luminescence; scaled: DMSO wells 0%, SAHA wells 100% | 3,500 tested, 41% active | AID 686939;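 active = activation above the solvent-only control well mean plus 3 SD, averaged across control plates, cut at about 5.2% in these data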
Starred values were filed as active, the others as inactive; ? = inconclusive; . = no result shown. Only some compounds are listed: those with a hit (about 5.2% of all), similar ones and a draw of the others.

SMILES | SMARCA2 activ | SKN-1 block | NadD block | GRIN3A LBD mod | Vif inh | esBAF inh | SMARCA2 act conf | VP16 Luc act
COc1ccc(-c2nnc(-c3ccccc3)o2)cc1OC | 8.4* | 2 | -6 | -3 | 0 | ? | 6 | 12*
CCOC(=O)c1sc(N(Cc2ccccc2)C(=O)COC(=O)c2ccccc2O)nc1C | 0 | 7 | -4 | 2 | -6 | . | . | .
Cc1cccc(N2CCN(C(=O)c3nn(C)c4c3CS(=O)(=O)c3ccccc3-4)CC2)c1C | 10* | -10 | 1 | 1 | -10 | 2 | -2 | 0
CCCC#Cc1cnc2c(c1)C(=O)N([C@H](C)CO)C[C@@H](C)[C@@H](CN(C)C(=O)C1CCCCC1)O2 | . | . | . | . | . | -1 | . | .
COc1ncnc2c1oc1ccccc12 | 12* | 20 | -3 | 0 | 2 | 60* | 13* | 6.0*
COCCNC(=O)COC(=O)/C=C/c1cnc2ccccc2n1 | 12* | 29 | 1 | 1 | 26 | 16 | 4 | 1
CC(C)(C)S(=O)(=O)c1cnc(-c2ccccn2)nc1N | 1 | 9 | 0 | 2 | -1 | . | . | .
O=C(Cc1cccs1)NCc1cccc(Br)c1 | 9.2* | 2 | -8 | 1 | -5 | 20 | 4 | 7.8*
Cn1sc(NC(=O)c2ccc(Cl)cc2)nc1=O | 8.4* | 28 | 5 | 4 | -5 | 46* | 3 | 11*
COc1cccc(-c2nc(N3CCN(C)CC3)c3ccccc3n2)c1O | 19* | 9 | -8 | -1 | -9 | 14 | 19* | 3
Cc1ccc(C2=N/C(=C\N3CCCCC3)C(=O)O2)cc1 | 2 | 7 | -3 | 0 | -3 | 36 | . | .
CC(C)CC#Cc1cnc2c(c1)C(=O)N([C@@H](C)CO)C[C@H](C)[C@H](CN(C)C(=O)c1cccnc1)O2 | . | . | . | . | . | 5 | . | .
COc1ccc(C2=NOC(CNC(N)=S)C2)cc1 (centres undefined) | 13* | -1 | 2 | -1 | -3 | . | 7 | 7.7*
COc1cccc(C(=O)/C=C/Nc2ccc(NC(C)=O)cc2)c1 | 6 | 5 | -4 | 7 | -15 | . | . | .
Cc1ccc(S(=O)(=O)N2C[C@H](O)COC[C@H]3O[C@@H](CC(=O)NCCN4CCCCC4)CC[C@@H]32)cc1 | . | . | . | . | . | 1 | . | .
O=C(NNC(=O)c1ccccc1Cl)c1ccncc1 | 8.7* | -2 | 0 | -8 | -1 | -2 | -4 | 0
CN1C(=O)c2cc(NC(=O)Nc3ccc(Cl)cc3)ccc2OC[C@H]2O[C@@H](CC(=O)NCCN3CCCCC3)CC[C@@H]21 | . | . | . | . | . | -1 | . | .
COC(=O)C1=C(C)OC(N)=C(C#N)C1c1c(C)nn(-c2ccccc2)c1Cl (centres undefined) | 11* | -15 | -1 | 1 | -3 | 2 | -1 | 1
O=C(CC(=O)c1cccs1)c1ccncc1 | 10* | 2 | 3 | -1 | -4 | . | 2 | 4
NCC[C@H]1CC[C@@H](NC(=O)C2CCCC2)[C@H](CO)O1 | . | . | . | . | . | -3 | . | .
CCn1c(CNC(=O)C2CCCCC2)cc2ccccc21 | -2 | 15 | -10 | -1 | -1 | 8 | . | .
COc1ccc(C2COc3cc(O)ccc3C2)c(OC)c1O (centres undefined) | 1 | -5 | -7 | 0 | -3 | 9 | . | .
COC(=O)C[C@@H]1C[C@H]2c3cc(NC(=O)Nc4ccc(C(F)(F)F)cc4)ccc3O[C@H]2[C@@H](CO)O1 | . | . | . | . | . | 6 | . | .
Cc1cccc(CNC(=O)c2cc(S(=O)(=O)N3CCOCC3)cn2C)c1 | 14* | -4 | 0 | -2 | 4 | -5 | 2 | 1
COCCCNC(=S)Nc1cc(C)c(C)cc1C | 8.6* | 6 | 2 | -1 | -2 | -1 | 5 | 1
SMILES | SMARCA2 activ | SKN-1 block | NadD block | GRIN3A LBD mod | Vif inh | esBAF inh | SMARCA2 act conf | VP16 Luc act
CCOC(=O)Cc1nc(N2CCN(C(=O)C3CCCO3)CC2)c2c(C)c(C(=O)OCC)sc2n1 (centres undefined) | 11* | . | . | . | . | . | 2 | 1
O=C(CCCc1ccccc1)Nc1ccc2c(c1)OCCO2 | 9.3* | -7 | -9 | -1 | 0 | . | 5 | 8.8*
COc1ccc(NS(=O)(=O)c2cc(N=Nc3c(O)[nH]c(=O)[nH]c3=O)ccc2OC)cc1Br | -4 | -2 | 17 | . | -3 | -3 | . | .
CCc1nnc(NC(=O)C2CCCN2C(=O)Nc2ccccc2OC)s1 (centres undefined) | 8.8* | 1 | -4 | 0 | 1 | -11 | 1 | 3
COc1ccc(NC(=O)N[C@H]2CC[C@@H](CCn3cc(C4(O)CCCC4)nn3)O[C@@H]2CO)cc1 | . | . | . | . | . | -4 | . | .
COc1ccc(-c2ccc([C@H]3[C@@H](C#N)N(C(=O)NC4CCCC4)[C@@H]3CO)cc2)cc1 | . | . | . | . | . | 9 | . | .
COc1cccc(S(=O)(=O)N(C)C[C@@H]2Oc3cc(C4=CCCCC4)ccc3S(=O)(=O)N([C@H](C)CO)C[C@@H]2C)c1 | . | . | . | . | . | -14 | . | .
O=c1c2ccccc2oc2cc(C#Cc3ccccn3)ccc12 | 8.0* | 20 | 0 | -1 | -6 | -25 | 3 | 9.6*
O=C(O)[C@@H]1[C@@H]2C[C@@H]2CN1c1ncccc1[N+](=O)[O-] | 9.9* | 11 | -3 | -3 | -1 | -1 | 2 | 0
C[C@@H]1CN([C@@H](C)CO)C(=O)c2cc(NC(=O)NC3CCCCC3)ccc2O[C@@H]1CN(C)Cc1ccc(Oc2ccccc2)cc1 | . | . | . | . | . | -6 | . | .
COCC#Cc1ccc2c(c1)O[C@H](CN(C)Cc1ccc3c(c1)OCO3)[C@H](C)CN([C@@H](C)CO)S2(=O)=O | . | . | . | . | . | -2 | . | .
CCOC(=O)CSc1n[nH]c(-c2ccco2)n1 | 9.4* | 8 | 4 | -1 | 5 | -5 | -5 | 2
O=C(Nc1ccc2c(c1)OCCO2)C(=S)NCc1ccccc1 | 9.7* | 1 | -6 | 0 | 10 | . | 5 | 4
COc1cc(S(=O)(=O)N2CCOCC2)cc(C(=O)c2nccn2C)c1OC | 9.3* | 5 | 4 | -1 | 0 | 5 | -1 | 2
COc1ccc(NC(=O)Nc2ccc3c(c2)[C@H]2C[C@H](CC(=O)N4CCc5ccccc5C4)O[C@@H](CO)[C@H]2O3)cc1 | . | . | . | . | . | 4 | . | .
Cc1nc(COC(=O)c2c(C)nn(-c3ccccc3)c2C)cs1 | 9.1* | -29 | 3 | -9 | . | 58* | 10* | 3
